From ChEMBL document CHEMBL1961873, “Compounds: GSK PKIS; Assays: Nanosyn kinase panel” (2012)

What was measured:
[1] = target: Sphingosine kinase 1 (Homo sapiens) (UniProt Q9NYA1); conditions: at 1 µM;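 note: mean SPHK1 inhibition value reported from the GSK PKIS kinase panel screen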
[2] = target: T1, Sphingosine kinase 2 (Homo sapiens) (UniProt Q9NRA0); conditions: at 0.1 µM
T1 sequence (whole entry): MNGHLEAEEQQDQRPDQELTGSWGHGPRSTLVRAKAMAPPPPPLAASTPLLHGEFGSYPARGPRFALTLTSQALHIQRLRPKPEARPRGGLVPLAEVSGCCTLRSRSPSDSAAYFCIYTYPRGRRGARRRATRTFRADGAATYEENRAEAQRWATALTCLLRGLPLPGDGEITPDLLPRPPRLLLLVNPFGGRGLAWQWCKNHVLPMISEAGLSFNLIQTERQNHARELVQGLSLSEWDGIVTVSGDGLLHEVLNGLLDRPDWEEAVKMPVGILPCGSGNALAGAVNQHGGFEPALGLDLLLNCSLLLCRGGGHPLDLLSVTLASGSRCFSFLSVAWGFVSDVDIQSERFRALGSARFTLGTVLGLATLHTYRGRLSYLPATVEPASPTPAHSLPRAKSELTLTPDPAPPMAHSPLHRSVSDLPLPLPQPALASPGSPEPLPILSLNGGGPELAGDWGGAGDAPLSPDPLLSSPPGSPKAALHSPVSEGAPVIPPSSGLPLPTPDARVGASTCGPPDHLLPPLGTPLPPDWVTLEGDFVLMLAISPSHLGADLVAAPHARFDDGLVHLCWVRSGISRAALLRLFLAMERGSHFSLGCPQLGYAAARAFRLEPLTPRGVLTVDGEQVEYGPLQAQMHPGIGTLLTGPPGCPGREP

[3] = target: T1, Sphingosine kinase 2 (Homo sapiens); conditions: at 1 µM
[4] = target: Casein kinase II subunit alpha (Homo sapiens) (UniProt P68400); conditions: at 0.1 µM
Sequence of Casein kinase II subunit alpha (Homo sapiens) (P68400 whole entry, looked up): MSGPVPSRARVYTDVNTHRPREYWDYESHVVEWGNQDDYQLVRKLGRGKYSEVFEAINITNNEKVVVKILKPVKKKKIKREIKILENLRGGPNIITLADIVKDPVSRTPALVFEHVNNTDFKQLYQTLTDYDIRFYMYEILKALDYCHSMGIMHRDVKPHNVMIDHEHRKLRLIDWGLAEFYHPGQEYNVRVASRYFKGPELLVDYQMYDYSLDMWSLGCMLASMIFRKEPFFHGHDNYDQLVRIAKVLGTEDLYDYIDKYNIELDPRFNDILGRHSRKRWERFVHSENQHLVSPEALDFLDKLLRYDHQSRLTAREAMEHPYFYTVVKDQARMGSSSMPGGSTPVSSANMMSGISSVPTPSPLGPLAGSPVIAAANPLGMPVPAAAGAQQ

[5] = target: Casein kinase II subunit alpha (Homo sapiens) (UniProt P68400); conditions: at 1 µM
[6] = target: T2, Inhibitor of nuclear factor kappa-B kinase subunit alpha (Homo sapiens) (UniProt O15111); conditions: at 0.1 µM
T2 sequence (whole entry): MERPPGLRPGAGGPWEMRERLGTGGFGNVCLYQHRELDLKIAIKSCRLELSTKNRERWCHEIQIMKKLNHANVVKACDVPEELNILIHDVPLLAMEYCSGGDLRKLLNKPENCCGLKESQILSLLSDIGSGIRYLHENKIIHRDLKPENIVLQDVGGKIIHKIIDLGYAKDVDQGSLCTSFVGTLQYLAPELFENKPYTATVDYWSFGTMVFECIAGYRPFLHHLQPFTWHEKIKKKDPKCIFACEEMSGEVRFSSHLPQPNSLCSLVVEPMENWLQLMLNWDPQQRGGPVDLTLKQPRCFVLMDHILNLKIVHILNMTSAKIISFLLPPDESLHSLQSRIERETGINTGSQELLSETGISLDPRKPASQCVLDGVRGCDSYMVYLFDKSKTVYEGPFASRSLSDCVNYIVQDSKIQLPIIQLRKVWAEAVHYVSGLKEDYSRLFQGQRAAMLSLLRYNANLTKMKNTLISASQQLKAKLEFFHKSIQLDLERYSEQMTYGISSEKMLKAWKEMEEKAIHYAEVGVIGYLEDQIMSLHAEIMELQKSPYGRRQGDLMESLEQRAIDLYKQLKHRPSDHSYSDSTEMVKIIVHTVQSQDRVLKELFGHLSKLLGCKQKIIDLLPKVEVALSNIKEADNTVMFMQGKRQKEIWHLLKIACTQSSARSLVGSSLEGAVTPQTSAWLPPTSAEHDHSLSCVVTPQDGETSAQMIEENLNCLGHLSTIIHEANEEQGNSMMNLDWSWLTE

[7] = target: T2, Inhibitor of nuclear factor kappa-B kinase subunit alpha (Homo sapiens); conditions: at 1 µM
[8] = target: T3, Inhibitor of nuclear factor kappa-B kinase subunit beta (Homo sapiens) (UniProt O14920); conditions: at 0.1 µM
T3 sequence (whole entry): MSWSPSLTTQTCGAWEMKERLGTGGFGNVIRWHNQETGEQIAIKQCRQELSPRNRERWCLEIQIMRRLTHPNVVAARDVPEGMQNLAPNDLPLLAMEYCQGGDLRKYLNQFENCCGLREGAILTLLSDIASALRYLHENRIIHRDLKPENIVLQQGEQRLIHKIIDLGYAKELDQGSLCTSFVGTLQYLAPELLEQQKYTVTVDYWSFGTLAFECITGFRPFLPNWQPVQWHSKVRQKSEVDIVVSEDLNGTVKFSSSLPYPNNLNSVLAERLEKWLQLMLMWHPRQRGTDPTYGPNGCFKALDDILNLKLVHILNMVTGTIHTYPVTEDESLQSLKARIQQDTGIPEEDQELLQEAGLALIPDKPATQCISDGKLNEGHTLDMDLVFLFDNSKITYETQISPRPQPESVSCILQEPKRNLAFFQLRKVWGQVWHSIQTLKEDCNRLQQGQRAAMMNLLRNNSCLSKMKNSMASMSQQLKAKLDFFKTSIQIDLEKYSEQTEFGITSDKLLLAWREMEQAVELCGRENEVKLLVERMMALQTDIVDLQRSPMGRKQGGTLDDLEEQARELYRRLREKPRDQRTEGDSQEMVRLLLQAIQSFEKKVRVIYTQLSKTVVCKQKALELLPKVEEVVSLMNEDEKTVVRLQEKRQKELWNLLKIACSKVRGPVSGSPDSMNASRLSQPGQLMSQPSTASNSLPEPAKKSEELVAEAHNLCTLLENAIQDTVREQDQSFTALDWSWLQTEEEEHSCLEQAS

[9] = target: T3, Inhibitor of nuclear factor kappa-B kinase subunit beta (Homo sapiens); conditions: at 1 µM
[10] = target: T4, Inhibitor of nuclear factor kappa-B kinase subunit epsilon (Homo sapiens) (UniProt Q14164); conditions: at 0.1 µM
T4 sequence (whole entry): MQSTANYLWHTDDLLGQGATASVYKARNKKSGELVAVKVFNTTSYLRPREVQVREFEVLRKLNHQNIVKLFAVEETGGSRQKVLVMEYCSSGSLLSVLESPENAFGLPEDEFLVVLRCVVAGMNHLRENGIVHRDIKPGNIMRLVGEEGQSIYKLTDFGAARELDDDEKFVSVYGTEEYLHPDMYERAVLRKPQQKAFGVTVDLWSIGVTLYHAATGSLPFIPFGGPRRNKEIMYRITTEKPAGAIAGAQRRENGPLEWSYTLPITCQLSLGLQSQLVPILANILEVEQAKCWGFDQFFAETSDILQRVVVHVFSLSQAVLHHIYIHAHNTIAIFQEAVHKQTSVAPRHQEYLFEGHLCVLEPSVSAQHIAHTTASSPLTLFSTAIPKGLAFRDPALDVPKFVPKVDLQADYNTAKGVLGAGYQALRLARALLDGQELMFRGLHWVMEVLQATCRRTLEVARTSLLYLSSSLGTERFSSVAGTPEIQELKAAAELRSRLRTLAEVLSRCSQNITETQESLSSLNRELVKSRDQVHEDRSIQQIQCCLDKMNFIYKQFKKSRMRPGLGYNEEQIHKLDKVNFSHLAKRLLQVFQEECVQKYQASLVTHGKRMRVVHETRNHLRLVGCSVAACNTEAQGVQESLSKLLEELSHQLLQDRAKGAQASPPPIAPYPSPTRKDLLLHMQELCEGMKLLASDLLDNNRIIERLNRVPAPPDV

[11] = target: T4, Inhibitor of nuclear factor kappa-B kinase subunit epsilon (Homo sapiens); conditions: at 1 µM
[12] = target: T5, Serine/threonine-protein kinase Nek1 (Homo sapiens) (UniProt Q96PY6); conditions: at 0.1 µM
T5 sequence (whole entry): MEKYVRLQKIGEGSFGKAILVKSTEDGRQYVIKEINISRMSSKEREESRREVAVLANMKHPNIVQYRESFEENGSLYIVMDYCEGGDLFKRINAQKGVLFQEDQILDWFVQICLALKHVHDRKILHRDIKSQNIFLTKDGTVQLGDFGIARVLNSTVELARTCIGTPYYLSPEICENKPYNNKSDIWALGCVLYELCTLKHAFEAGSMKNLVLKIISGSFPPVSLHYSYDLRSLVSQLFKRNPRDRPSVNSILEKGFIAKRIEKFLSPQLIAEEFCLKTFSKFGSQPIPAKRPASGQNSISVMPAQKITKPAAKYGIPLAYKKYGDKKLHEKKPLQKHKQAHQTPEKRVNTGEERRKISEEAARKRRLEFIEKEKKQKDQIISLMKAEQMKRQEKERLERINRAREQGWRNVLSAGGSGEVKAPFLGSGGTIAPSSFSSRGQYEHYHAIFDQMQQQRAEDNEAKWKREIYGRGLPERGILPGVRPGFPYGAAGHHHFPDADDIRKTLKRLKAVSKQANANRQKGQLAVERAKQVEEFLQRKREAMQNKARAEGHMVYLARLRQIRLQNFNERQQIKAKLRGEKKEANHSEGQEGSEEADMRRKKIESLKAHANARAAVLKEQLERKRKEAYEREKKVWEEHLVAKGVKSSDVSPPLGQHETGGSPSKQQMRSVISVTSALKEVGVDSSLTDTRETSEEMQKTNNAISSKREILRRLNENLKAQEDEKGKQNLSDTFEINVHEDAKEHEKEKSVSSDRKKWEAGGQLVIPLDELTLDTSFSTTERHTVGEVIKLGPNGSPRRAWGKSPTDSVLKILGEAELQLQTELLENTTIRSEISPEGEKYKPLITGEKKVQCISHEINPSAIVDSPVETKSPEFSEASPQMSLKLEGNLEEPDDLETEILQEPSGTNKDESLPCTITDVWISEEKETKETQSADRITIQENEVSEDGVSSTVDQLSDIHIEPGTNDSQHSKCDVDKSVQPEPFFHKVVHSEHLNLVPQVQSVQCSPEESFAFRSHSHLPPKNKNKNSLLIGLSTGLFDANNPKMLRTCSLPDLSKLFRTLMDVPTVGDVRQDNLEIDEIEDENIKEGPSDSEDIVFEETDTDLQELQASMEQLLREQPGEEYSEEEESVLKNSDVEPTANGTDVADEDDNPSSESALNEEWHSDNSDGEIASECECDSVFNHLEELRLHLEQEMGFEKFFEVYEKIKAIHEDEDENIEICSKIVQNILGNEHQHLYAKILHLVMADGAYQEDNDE

[13] = target: T5, Serine/threonine-protein kinase Nek1 (Homo sapiens); conditions: at 1 µM
[14] = target: T6, Serine/threonine-protein kinase Nek2 (Homo sapiens) (UniProt P51955); conditions: at 0.1 µM
T6 sequence (whole entry): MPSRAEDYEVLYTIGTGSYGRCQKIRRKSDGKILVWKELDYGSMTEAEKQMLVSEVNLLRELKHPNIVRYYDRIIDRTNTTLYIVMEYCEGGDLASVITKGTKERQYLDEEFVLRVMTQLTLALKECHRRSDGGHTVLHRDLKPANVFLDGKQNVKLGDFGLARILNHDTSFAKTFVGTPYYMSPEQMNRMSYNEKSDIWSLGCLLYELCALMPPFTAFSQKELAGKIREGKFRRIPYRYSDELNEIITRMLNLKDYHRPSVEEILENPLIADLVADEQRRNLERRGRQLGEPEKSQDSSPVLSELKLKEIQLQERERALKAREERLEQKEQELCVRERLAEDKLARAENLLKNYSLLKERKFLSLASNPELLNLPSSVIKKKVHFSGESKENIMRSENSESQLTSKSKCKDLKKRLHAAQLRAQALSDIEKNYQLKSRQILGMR

[15] = target: T6, Serine/threonine-protein kinase Nek2 (Homo sapiens); conditions: at 1 µM
[16] = target: Serine/threonine-protein kinase Nek6 (Homo sapiens) (UniProt Q9HC98); conditions: at 0.1 µM
Sequence of Serine/threonine-protein kinase Nek6 (Homo sapiens) (Q9HC98 whole entry): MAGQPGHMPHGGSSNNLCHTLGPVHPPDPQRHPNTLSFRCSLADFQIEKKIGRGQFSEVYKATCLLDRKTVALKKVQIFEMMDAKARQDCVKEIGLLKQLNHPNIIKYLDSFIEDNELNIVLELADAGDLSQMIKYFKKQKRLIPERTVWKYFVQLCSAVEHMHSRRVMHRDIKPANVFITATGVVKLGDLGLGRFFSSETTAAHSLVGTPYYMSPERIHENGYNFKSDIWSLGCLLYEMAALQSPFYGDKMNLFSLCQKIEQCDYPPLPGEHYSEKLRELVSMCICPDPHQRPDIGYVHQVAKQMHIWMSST

[17] = target: Serine/threonine-protein kinase Nek6 (Homo sapiens) (UniProt Q9HC98); conditions: at 1 µM
[18] = target: Serine/threonine-protein kinase Nek7 (Homo sapiens) (UniProt Q8TDX7); conditions: at 0.1 µM
Sequence of Serine/threonine-protein kinase Nek7 (Homo sapiens) (Q8TDX7 whole entry, looked up): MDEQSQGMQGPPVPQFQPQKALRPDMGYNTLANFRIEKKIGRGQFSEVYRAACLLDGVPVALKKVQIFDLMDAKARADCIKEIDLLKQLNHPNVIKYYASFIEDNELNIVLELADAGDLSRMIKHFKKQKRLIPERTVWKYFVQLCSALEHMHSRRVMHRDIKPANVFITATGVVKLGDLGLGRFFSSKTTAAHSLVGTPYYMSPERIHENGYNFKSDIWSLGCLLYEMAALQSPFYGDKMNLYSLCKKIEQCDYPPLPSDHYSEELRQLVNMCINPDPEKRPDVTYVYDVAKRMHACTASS

[19] = target: Serine/threonine-protein kinase Nek7 (Homo sapiens) (UniProt Q8TDX7); conditions: at 1 µM
[20] = target: T7, Serine/threonine-protein kinase Nek9 (Homo sapiens) (UniProt Q8TD19); conditions: at 0.1 µM;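 note: reported value is the mean percent inhibition of NEK9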
T7 sequence (whole entry): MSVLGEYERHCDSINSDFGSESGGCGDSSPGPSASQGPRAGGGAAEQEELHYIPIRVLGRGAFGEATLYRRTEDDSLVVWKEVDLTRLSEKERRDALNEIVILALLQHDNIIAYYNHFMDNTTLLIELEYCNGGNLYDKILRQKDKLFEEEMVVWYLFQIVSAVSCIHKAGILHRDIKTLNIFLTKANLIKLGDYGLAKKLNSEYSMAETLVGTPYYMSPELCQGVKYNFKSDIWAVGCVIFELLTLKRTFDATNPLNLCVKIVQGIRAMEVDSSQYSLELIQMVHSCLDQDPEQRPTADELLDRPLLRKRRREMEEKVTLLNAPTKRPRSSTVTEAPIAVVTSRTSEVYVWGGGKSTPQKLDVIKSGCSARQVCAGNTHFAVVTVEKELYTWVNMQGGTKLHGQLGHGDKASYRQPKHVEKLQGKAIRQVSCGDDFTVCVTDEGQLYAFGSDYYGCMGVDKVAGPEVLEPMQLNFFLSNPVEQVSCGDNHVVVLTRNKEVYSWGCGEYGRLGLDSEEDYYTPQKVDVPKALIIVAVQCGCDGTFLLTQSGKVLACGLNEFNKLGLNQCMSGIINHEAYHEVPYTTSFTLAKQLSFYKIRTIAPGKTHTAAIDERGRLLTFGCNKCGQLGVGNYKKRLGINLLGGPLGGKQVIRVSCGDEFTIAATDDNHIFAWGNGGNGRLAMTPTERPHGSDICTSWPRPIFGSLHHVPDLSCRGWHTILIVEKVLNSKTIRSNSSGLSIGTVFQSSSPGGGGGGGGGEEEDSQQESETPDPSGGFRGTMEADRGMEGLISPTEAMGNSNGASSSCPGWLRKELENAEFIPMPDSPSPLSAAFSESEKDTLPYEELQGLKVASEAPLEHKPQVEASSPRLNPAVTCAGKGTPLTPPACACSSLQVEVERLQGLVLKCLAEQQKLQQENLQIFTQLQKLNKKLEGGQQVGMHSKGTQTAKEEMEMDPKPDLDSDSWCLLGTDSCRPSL

Sequence of Sphingosine kinase 1 (Homo sapiens) (Q9NYA1 whole entry): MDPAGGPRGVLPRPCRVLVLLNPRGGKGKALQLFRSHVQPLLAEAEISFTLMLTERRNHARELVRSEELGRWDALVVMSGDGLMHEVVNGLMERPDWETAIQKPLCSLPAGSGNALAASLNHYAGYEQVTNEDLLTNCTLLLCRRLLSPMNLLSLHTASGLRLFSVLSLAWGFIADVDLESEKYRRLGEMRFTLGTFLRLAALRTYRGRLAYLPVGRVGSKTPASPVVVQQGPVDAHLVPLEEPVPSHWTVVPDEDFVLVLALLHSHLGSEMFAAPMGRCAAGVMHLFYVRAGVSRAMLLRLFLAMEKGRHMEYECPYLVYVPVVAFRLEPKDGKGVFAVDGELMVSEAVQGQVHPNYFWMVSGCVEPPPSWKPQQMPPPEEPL

Structure (SMILES) | inhibition [1] | inhibition [2] | inhibition [3] | inhibition [4] | inhibition [5] | inhibition [6] | inhibition [7] | inhibition [8] | inhibition [9] | inhibition [10] | inhibition [11] | inhibition [12] | inhibition [13] | inhibition [14] | inhibition [15] | inhibition [16] | inhibition [17] | inhibition [18] | inhibition [19] | inhibition [20]
COc1cc2ncn(-c3cc(O[C@H](C)c4ccccc4Cl)c(C(N)=O)s3)c2cc1OC | -3.88% | 0.33% | -2.47% | 5.76% | 19.5% | 6.13% | 9.16% | 3.99% | 6.57% | 8.51% | 6.91% | 29.8% | 67.8% | 12.1% | 48.8% | 2.67% | 4.93% | 3.58% | 4.26% | 62%
Cc1nn(C)c2cc(N(C)c3ccnc(Nc4cccc(S(N)(=O)=O)c4)n3)ccc12 | 1.31% | 0.44% | 0.14% | 2.59% | 1.94% | 2.21% | 3.6% | 4.27% | 4.54% | 4.1% | 4.76% | 2.28% | 3.95% | 3.82% | 5.14% | 0.43% | 1.3% | 5.76% | 3.53% | 8.48%
